PubChem BioAssay (Tox21)
Inconclusive results are not listed. Where a call stands in place of a potency, no number is given. A number with no mark means an inactive call. Calls of active or inactive are those of the source. Calls follow the shape of the dose curve; as a rule, active = well fitted cell-killing curve with a large enough effect in the repeat runs; inconclusive = weak or mixed curves, or effect the other way; inactive = flat fitted curve, though single readings scatter.

What was measured:
[1] = cAMP Responsive Elements (CRE) small molecule antagonists, cell-based qHTS assay: qHTS cell viability counter screen (AID 2060913); also: nearly all actives have a fitted effect of over 40% in size
Outline: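 HEK293T CRE-bla, 2,000 cells/well, 18 h preincubation; cpd in DMSO + NKH477 0.25 uM final, 3 h 37 C/5% CO2; LiveBLAzer 2 h RT, then CellTiter-Glo 30 min RT, luminescence.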

[2] = cAMP Responsive Elements (CRE) small molecule agonists, cell-based qHTS assay: qHTS cell viability counter screen (AID 2060914); also: nearly all actives have a fitted effect of over 50% in size
Outline: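 Luminescence read-out (CellTiter-Glo, 30 min RT) of ATP-based viability in CRE-bla HEK 293T cells, run in the same wells as the β-lactamase reporter assay after 3 h compound treatment at 37 °C.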

| SMILES | Potency [1] | Potency [2] | viability change, negative = cytotoxic [1] | activity change, negative = cytotoxicity [2] |
| --- | --- | --- | --- | --- |
| Nc1ccc2c3c(cccc13)-c1ccccc1-2 | inactive | inactive |  |  |
| OC[C@]1(O)OC[C@@H](O)[C@H](O)[C@@H]1O | inactive | inactive |  |  |
| CC(=O)[C@@]1(O)CC[C@H]2[C@@H]3C[C@H](C)C4=CC(=O)CC[C@]4(C)[C@H]3CC[C@@]21C | inactive | inactive |  |  |
| COc1cc(C(=S)N2CCOCC2)cc(OC)c1OC | inactive | inactive |  |  |
| C=CC(C)C#N (stereo not drawn) | inactive | inactive |  |  |
| OCC(F)(F)F | inactive | inactive |  |  |
| CCCC1CCC(=O)O1 (stereo not drawn) | inactive | inactive |  |  |
| CN(C)CCCNCCC#N | inactive | inactive |  |  |
| OCCNCc1ccccc1 | inactive | inactive |  |  |
| CC(=O)CC(=O)c1ccccc1 | inactive | inactive |  |  |
| O=[N+]([O-])c1ccc(Oc2ccc([N+](=O)[O-])cc2)cc1 | inactive | inactive |  |  |
| CCCCCCCC[Si](OCC)(OCC)OCC | inactive | inactive |  |  |
| CNCc1cc(F)ccc1Oc1ccc(Cl)c(Cl)c1 | inactive | inactive |  |  |
| Cc1cc(C)cc(N)c1 | inactive | inactive |  |  |
| C=CCSCC1Nc2cc(Cl)c(S(N)(=O)=O)cc2S(=O)(=O)N1 (stereo not drawn) | inactive | inactive |  |  |
| Nc1ccc(S(=O)(=O)Nc2ccc(Cl)nn2)cc1 | inactive | inactive |  |  |
| COC(=O)c1ccc(OC)cc1 | inactive | inactive |  |  |
| C[C@H]1O[C@@H](n2cc(F)c(=O)[nH]c2=O)[C@H](O)[C@@H]1O | inactive | inactive |  |  |
| CCCCCCCCCCCCOC(=O)c1ccc(O)cc1 | inactive | inactive |  |  |
| CCCCCCCCCCCCSCCOCCO | inactive | inactive |  |  |
| COC(=O)Nc1nc2ccc(C(=O)c3cccs3)cc2[nH]1 | inactive | inactive |  |  |
| CC(C)(CO)CO | inactive | inactive |  |  |
| O=Cc1cccc([N+](=O)[O-])c1 | inactive | inactive |  |  |
| NO | inactive | inactive |  |  |
| COc1c(C)c2c(c(O)c1C/C=C(\C)CCC(=O)O)C(=O)OC2 | inactive | inactive |  |  |

| SMILES | Potency [1] | Potency [2] | viability change, negative = cytotoxic [1] | activity change, negative = cytotoxicity [2] |
| --- | --- | --- | --- | --- |
| CC(CN(C)C)C(C)(O)Cc1ccc(Cl)cc1 (stereo not drawn) | inactive | inactive |  |  |
| CCO[Si](CCC#N)(OCC)OCC | inactive | inactive |  |  |
| Nc1cc(Cl)c(N)c(Cl)c1 | inactive | inactive |  |  |
| O=c1c(-c2ccc(O)cc2)coc2cc(O)cc(O)c12 | inactive | inactive |  |  |
| Oc1ccc(O)cc1 | inactive | inactive |  |  |
| NCCCNCCSP(=O)(O)O |  |  | -1.42% [at 8.39 µM] | 3.53% [at 8.39 µM] |
| CCOC(=O)/C=C/c1ccccc1 | inactive | inactive |  |  |
| S=C(S)NCCNC(=S)S | inactive | inactive |  |  |
| Cc1ccc(CCn2c3c(c4cc(Cl)ccc42)CN(C)CC3)cn1 | inactive | inactive |  |  |
| CCC(C)(C)OC | inactive | inactive |  |  |
| Cc1cc2nc3c(=O)[nH]c(=O)nc-3n(C[C@H](O)[C@H](O)[C@H](O)CO)c2cc1C | inactive | inactive |  |  |
| CCN(C=O)CC | inactive | inactive |  |  |
| CCn1nc(Cc2ccccc2)cc1C1CCN(C[C@H]2C[C@H](N(C)[C@@H](C(=O)O)C(C)C)C[C@@H]2c2cccc(F)c2)CC1 | inactive | inactive |  |  |
| CN1CCN(C)CC1 | inactive | inactive |  |  |
| C=CCCC=C | inactive | inactive |  |  |
| CCC1(c2cnc[nH]2)Cc2ccccc2C1 | inactive | inactive |  |  |
| C[C@@H]1CN(CCCn2c3ccccc3c3ccccc32)C[C@H](C)N1 | inactive | inactive |  |  |
| O=C=Nc1cccc(C(F)(F)F)c1 | inactive | inactive |  |  |
| CCN(CCO)CCCC(C)Nc1ccnc2cc(Cl)ccc12 (stereo not drawn) |  |  | 24.8% [at 8.39 µM] | -9.15% [at 8.39 µM] |
| CC(C)SCc1ccco1 | inactive | inactive |  |  |
| O=C(C(Cl)Cl)N1CCOC12CCCCC2 | inactive | inactive |  |  |
| OC[C@H]1O[C@@H]2O[C@H]3[C@H](O)[C@@H](O)[C@@H](O[C@H]4[C@H](O)[C@@H](O)[C@@H](O[C@H]5[C@H](O)[C@@H](O)[C@@H](O[C@H]6[C@H](O)[C@@H](O)[C@@H](O[C@H]7[C@H](O)[C@@H](O)[C@@H](O[C@H]8[C@H](O)[C@@H](O)[C@@H](O[C@H]9[C@H](O)[C@@H](O)[C@@H](O[C@H]1[C@H](O)[C@H]2O)O[C@@H]9CO)O[C@@H]8CO)O[C@@H]7CO)O[C@@H]6CO)O[C@@H]5CO)O[C@@H]4CO)O[C@@H]3CO | inactive | inactive |  |  |
| CCCCCCCCCCCCCCCCCC#N | inactive | inactive |  |  |
| CCC(=O)OCCOc1ccccc1 | inactive | inactive |  |  |
